“And” between values parts separate entries of the source, which are not always exact repeats. Equal values may be shown once. Where a name gives a salt, the structure may show the parent alone. ± gives the standard deviation of the averaged measurements.
Assays:
Molm13 = experiment: cell viability relative to DMSO control (bortezomib = 0%); higher = less growth inhibition; conditions: 10 nM; 72 h
In short: (§1)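 Acute myeloid leukemia cells were plated at 1000 cells per well in 50 µL onto a 679-compound library of approved and investigational agents in 384-well plates and exposed to a single 10 nM dose for 72 h, in duplicate. Cell viability was measured by CellTiter-Glo luminescence on an EnVision reader. Readings were scaled to percentages by per-plate linear regression, with DMSO-treated cells set at 100% and positive-control-treated cells at 0%.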

Mv4-11 = experiment: as above; conditions: 10 nM; 72 h
In short: as §1

Row | Structure (SMILES) | cell viability (Molm13) | cell viability (Mv4-11)
1 | NC(=O)Nc1cc(-c2cccc(F)c2)sc1C(=O)N[C@H]1CCCNC1 | -11.2 ± 3.9% | -9.83 ± 4.2%
2 | Cc1cc(Nc2ncc(Cl)c(Nc3ccccc3S(=O)(=O)C(C)C)n2)c(OC(C)C)cc1C1CCNCC1 [LDK378(Ceritinib)] | 110 ± 4.9% | 103.8 ± 0.72%
3 | C[C@H](Nc1ncnc2nc[nH]c12)c1cc2cccc(Cl)c2c(=O)n1-c1ccccc1 [Duvelisib (IPI-145, INK1197)] | 111 ± 14% | 111 ± 15%
4 | C[C@@H](Oc1ccc2[nH]nc(/C=C/c3cnn(CCO)c3)c2c1)c1c(Cl)cncc1Cl | 97.5 ± 12% | 105 ± 3.5%
5 | CN1CCN(c2ccc(Nc3cc(-c4cccc(-n5ccc6cc(C7CC7)cc(F)c6c5=O)c4CO)cn(C)c3=O)nc2)CC1 | 99.6 ± 8.6% | 107 ± 8.8%
6 | COc1cc2/c(=N/c3ccc(Br)cc3F)nc[nH]c2cc1OCC1CCN(C)CC1 [Vandetanib (ZD6474)] | 116 ± 22% | 117 ± 41%
7 | Cn1cnc2nc(NCCO)nc(NCc3ccccc3)c21 [Iso-Olomoucine] | 119 ± 15% | 113 ± 9.7%
8 | C#Cc1cccc(Nc2ncnc3cc4c(cc23)OCCOCCOCCO4)c1 [Icotinib] | 93.2 ± 10% | 97.5 ± 5.9%
9 | CCc1cncnc1N1CCN(Cc2nc3ccc(C(F)(F)F)cc3[nH]2)CC1 | 106 ± 32% | 116 ± 7.7%
10 | COc1cc2c(Oc3ccc4[nH]c(C)cc4c3F)ncnc2cc1OCCCN1CCCC1 [Cediranib (AZD2171)] | 107 ± 23% | 107 ± 10%
11 | Cc1cnc(-c2cnc(NCCNc3ccc(C#N)cn3)nc2-c2ccc(Cl)cc2Cl)[nH]1 | 104% and 111% | 105% and 110%
12 | CC(C)(C)c1cc(C=C(C#N)C(N)=S)cc(C(C)(C)C)c1O | 108 ± 5.4% | 111 ± 3.4%
13 | Nc1cc(C(F)(F)F)c(-c2nc(N3CCOCC3)nc(N3CCOCC3)n2)cn1 | 94.3 ± 30% | 109 ± 5.2%
14 | Cc1cn(-c2cc(NC(=O)c3ccc(C)c(Nc4nccc(-c5cccnc5)n4)c3)cc(C(F)(F)F)c2)cn1 [Nilotinib (AMN-107)] | 108 ± 9% | 112 ± 16%
15 | CCN(CC)CCNC(=O)c1c(C)[nH]c(/C=C2\C(=O)Nc3ccc(F)cc32)c1C [Sunitinib Malate] | 83.1 ± 1.1% | 97.8 ± 4.2%
16 | Cn1cc(-c2ccc3c(c2)CCN3C(=O)Cc2cccc(C(F)(F)F)c2)c2c(N)ncnc21 | 105 ± 4.7% | 108 ± 18%
17 | CNC(=O)c1ccccc1Oc1nc(Nc2cc(OC)c(OC)c(OC)c2)ncc1Br | 98.7 ± 26% | 107 ± 11%
18 | O=c1cc(-c2ccc(O)cc2)oc2cc(O)c(O)c(O)c12 [Scutellarein] | 108 ± 3.9% | 100 ± 5.4%
19 | C=C1C[C@@]2(O)O[C@@]3(C[C@H]2C(C)C)[C@@H](C)CC[C@@H]13 [Curcumol] | 99 ± 9.7% | 97.2 ± 4.6%
20 | Oc1ccc(Nc2nc(-c3ccc(Cl)cc3)cs2)cc1 | 99.73 ± 0.67% | 105.24 ± 0.067%
21 | Cc1cc(N)c2ccccc2[n+]1CCCCCCCCCC[n+]1c(C)cc(N)c2ccccc21 [Dequalinium chloride] | 92.3 ± 15% | 96.3 ± 16%
22 | Cc1ccc2c(Nc3ccc(Cl)cc3)nccc2c1Nc1ncccc1-c1ncnc2nc[nH]c12 [B-Raf inhibitor 1] | 98.9 ± 11% | 107.5 ± 0.62%
23 | N#CC(c1ccnc(OCc2ccc(CN3CCOCC3)cc2)n1)c1nc2ccccc2s1 (centres undefined) | 107 ± 20% | 109 ± 11%
24 | CN(C)S(=O)(=O)c1ccc2c(c1)/C(=C/c1cc3c([nH]1)CCCC3)C(=O)N2 | 113 ± 3.4% | 109 ± 1.4%

Row | Structure (SMILES) | cell viability (Molm13) | cell viability (Mv4-11)
25 | CO[C@H]1C[C@@H]2CC[C@@H](C)[C@@](O)(O2)C(=O)C(=O)N2CCCC[C@H]2C(=O)O[C@H]([C@H](C)C[C@@H]2CC[C@@H](O)[C@H](OC)C2)CC(=O)[C@H](C)/C=C(\C)[C@@H](O)[C@@H](OC)C(=O)[C@H](C)C[C@H](C)/C=C/C=C/C=C/1C [Rapamycin (Sirolimus)] | 34.4 ± 8.5% | 43.3 ± 15%
26 | Cc1cncc2cccc(S(=O)(=O)N3CCCNC[C@@H]3C)c12 [(S)-H-1152 (hydrochloride)] | 100 ± 4.3% | 101 ± 3%
27 | O=c1c(O)c(-c2cc(O)c(O)c(O)c2)oc2cc(O)cc(O)c12 [Myricetin] | 106 ± 20% | 114 ± 17%
28 | CC(C)(C)Cn1c(N)nc2ccc(-c3[nH]c(C(C)(C)C)nc3-c3ccc(F)cc3)nc21 | 100 ± 12% | 84.9 ± 21%
29 | O=C(O)CCC(=O)Nc1ccc(Br)cn1 [Bikinin] | 92.5 ± 2.2% | 99.9 ± 1.9%
30 | O=C1c2ccccc2C(=O)C1c1ccccc1 [Phenylindione] | 95.7 ± 6.6% | 114 ± 1.8%
31 | FC(F)c1nc2ccccc2n1-c1nc(N2CCOCC2)nc(N2CCOCC2)n1 | 117 ± 11% | 122 ± 12%
32 | Cc1cc(O)c2c(c1)C(=O)c1cccc(O)c1C2=O [Chrysophanic Acid] | 93.1 ± 1.7% | 108 ± 12%
33 | C=CC(=O)Nc1cc2c(Nc3ccc(F)c(Cl)c3)ncnc2cc1OCCCN1CCOCC1 [Canertinib dihydrochloride] | 101 ± 3.2% | 111 ± 6.1%
34 | Cc1cccc(-c2[nH]c(C(C)(C)C)nc2-c2ccc3c(c2)OCO3)n1 | 118 ± 26% | 107 ± 20%
35 | C=CC(=O)Nc1cc(Nc2nccc(-c3c[nH]c4ccccc34)n2)c(OC)cc1N(C)CCN(C)C | 104 ± 7.9% | 121 ± 6.1%
36 | O=C1NC(=O)/C(=C/c2ccc(-c3ccc(F)cc3O)o2)S1 | 106 ± 2.7% | 95.5 ± 9.9%
37 | Nc1nc(N)c2nc(-c3cccc(O)c3)c(-c3cccc(O)c3)nc2n1 | 96.7 ± 5% | 120 ± 11%
38 | O=C(NCc1cccc(O)c1)c1cc2cc(F)ccc2[nH]1 | 113 ± 3.2% | 114 ± 1.2%
39 | COc1ccc(CCNCc2ccc(OCc3ccc(Cl)nc3)c(OC)c2)cc1OC [SBE 13 hydrochloride] | 99.3 ± 18% | 107 ± 3%
40 | CC(C)c1cnc(NC(=O)Cc2ccccc2)s1 | 92.8 ± 37% | 98.7 ± 9.3%
41 | CN1CCCN(C(=O)c2cccc(-c3ccc(/C=C4/C(=O)Nc5ccc(Cl)cc54)o3)c2)CC1 | 127 ± 13% | 120 ± 2.9%
42 | CC(C)n1nc(-c2ccc3oc(N)nc3c2)c2c(N)ncnc21 | 89.4 ± 12% | 86.16 ± 0.51%
43 | O=C(O)c1cc(NCc2cc(O)ccc2O)ccc1O [Lavendustin C] | 111 ± 13% | 104 ± 1.9%
44 | CCCCCCCCCCCCCCCCOP(=O)([O-])OCC[N+](C)(C)C [Miltefosine] | 76.2 ± 20% | 102 ± 7.5%
45 | O=C1c2cccc(O)c2C(=O)c2c(O)cccc21 [Antrapurol] | 112 ± 7.6% | 109 ± 3.2%
46 | CS(=O)(=O)c1cccc(CNc2nc(Nc3ccc4c(c3)CCC(=O)N4)ncc2C(F)(F)F)c1 | 98.44 ± 0.67% | 101 ± 4.3%
47 | CC1(C)CN(C(=O)c2ccc(-c3cccc4nc(NC(=O)C5CC5)nn34)cc2)C1 [Solcitinib] | 115 ± 6.5% | 114 ± 3.3%
48 | CCOc1cc(C(=O)N2CCC(N3CCN(C)CC3)CC2)ccc1Nc1ncc2c(n1)N(C1CCCC1)c1ccccc1C(=O)N2C | 111 ± 7.2% | 96.1 ± 19%

Row | Structure (SMILES) | cell viability (Molm13) | cell viability (Mv4-11)
49 | Cc1ccc2nc(-n3[nH]c(C)c(Cc4ccccc4)c3=O)[nH]c2c1 | 103 ± 0.84% | 106 ± 4.3%
50 | Cn1cnc2c(F)c(Nc3ccc(Br)cc3Cl)c(C(=O)NOCCO)cc21 [Selumetinib (AZD6244)] | 106 ± 18% | 106 ± 3.2%
51 | Cc1cnc(Nc2ccc(OCCN3CCCC3)cc2)nc1Nc1cccc(S(=O)(=O)NC(C)(C)C)c1 | 86.3 ± 1.3% | 92.97 ± 0.82%
52 | CCn1c(N)c(C(=O)NC)c(=O)c2ccc(C#CC(C)(O)COC)nc21 (centres undefined) | 110 ± 4.6% | 115 ± 8.3%
53 | O=C(O)c1ccc(-c2c[nH]c3ncc(-c4ccccc4)cc23)cc1C1CCCC1 | 107 ± 1.1% | 96 ± 2.7%
54 | O=C1NCCCc2c1oc1ccc(O)cc21 | 107 ± 1.9% | 104 ± 3.1%
55 | CCN(CC)CCNC(=O)c1c(C)[nH]c(/C=C2\C(=O)Nc3ccc(F)cc32)c1C [Sunitinib (malate)] | 50.3 ± 5.7% | 63.4 ± 1.2%
56 | CC(C)(C)c1cc(NC(=O)Nc2ccc(-c3cn4c(n3)sc3cc(OCCN5CCOCC5)ccc34)cc2)no1 [Quizartinib (AC220)] | 9.37 ± 9.1% | 3.71 ± 2.9%
57 | CCOc1cc2ncc(C#N)c(Nc3ccc(F)c(Cl)c3)c2cc1NC(=O)/C=C/CN(C)C [Pelitinib (EKB-569)] | 104 ± 12% | 104 ± 3.4%
58 | CN(C)Cc1cccc(N=C(c2ccccc2)c2c(O)[nH]c3cc(C(=O)N(C)C)ccc23)c1 | 108 ± 4.4% | 111 ± 12%
59 | COc1cc(OC)c(/C=C/S(=O)(=O)Cc2ccc(OC)c(OP(=O)(O)O)c2)c(OC)c1 [Briciclib] | 114 ± 25% | 106 ± 11%
60 | CSc1cccc(Nc2ncc3cc(-c4c(Cl)cccc4Cl)c(=O)n(C)c3n2)c1 | 92.8 ± 10% | 101 ± 7.8%
61 | CN1CCN(c2ccc(C(=O)Nc3cc(-c4cccc(NS(=O)(=O)c5ccccc5)c4)[nH]n3)cc2)CC1 | 61.4 ± 18% | 85.5 ± 9.9%
62 | Cc1cc(O)c2c(c1)C(=O)c1cc(O)cc(O)c1C2=O [Emodin] | 91.2 ± 7.2% | 99.1 ± 2.6%
63 | O=C(O)c1ccc2nc(-c3ccccc3)c(-c3ccccc3)nc2c1 | 98.2 ± 15% | 111.7 ± 0.8%
64 | Nc1nc(NC2CC2)cc(-c2cccc(Cl)c2Cl)n1 | 115 ± 8.1% | 96.9 ± 4.4%
65 | COc1ccc(-c2cc(=O)c3c(O)cc(O)cc3o2)cc1O [Diosmetin] | 93.4 ± 11% | 96.8 ± 6.3%
66 | CC(C)(C)c1ccc(S(=O)(=O)/C=C/C#N)cc1 | 108 ± 16% | 98.9 ± 4.4%
67 | CC(C)c1[nH]nc(Cl)c1-c1ccnc(Nc2ccc(N3CCC(N(C)C)CC3)cn2)n1 | 115 ± 1.8% | 112 ± 9.6%
68 | CC(=O)Nc1cccc(-n2c(=O)n(C3CC3)c(=O)c3c(Nc4ccc(I)cc4F)n(C)c(=O)c(C)c32)c1 | 101 ± 25% | 107 ± 1.9%
69 | COc1cc2ncnc(Oc3ccc(CC(=O)Nc4cnn(C(C)C)c4)cc3)c2cc1OC | 24.8 ± 4.2% | 29.8 ± 2.1%
70 | C[C@@H]1O[C@@H](OC[C@H]2O[C@@H](Oc3c(-c4ccc(O)c(O)c4)oc4cc(O)cc(O)c4c3=O)[C@H](O)[C@@H](O)[C@@H]2O)[C@H](O)[C@H](O)[C@H]1O [Rutin] | 103 ± 1.5% | 113.3 ± 0.28%
71 | Cc1[nH]c(/C=C2\C(=O)Nc3ccc(S(=O)(=O)N(C)c4cccc(Cl)c4)cc32)c(C)c1C(=O)N1CCN(C)CC1 | 104 ± 22% | 107 ± 13%
72 | O=C1NC(=O)/C(=C/c2ccc3nccc(-c4ccncc4)c3c2)S1 | 106% and 113% | 103% and 115%
